From PubChem BioAssay (NCI)
The panel holds about 83,000 compounds, 20% with a hit somewhere; the sample as a whole holds those more often.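 Note: values are percent growth. 100 is the growth of untreated cells, values between 100 and 0 indicate rising inhibition; between -100 and 0 indicates cell death.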 Unmarked numbers belong to inactive results. Activity calls are given as the source filed them.

These compounds were tested on SNB-19 CNS (assay: NCI-60 one-dose screen, 48 h (100 = growth as untreated, 0 = no growth, -100 = all killed)). Conditions: 10 µM unless noted.
Method: Growth inhibition of the SNB-19 human tumor cell line is measured as a screen for anti-cancer activity. Cells are grown in 96 well plates and exposed to the test compound for 48 hours. Compounds are tested at a single concentration, which is 10^-5 M for most compounds. The reported endpoint is percent growth (GI% or GIPRCNT), where numbers from 0 - 100% represent growth inhibition, and numbers from -100% - 0 represent cell death. For example, a value of 40 represents 60% growth inhibition. A value of 0 means no net growth occurred over the course of the experiment. A value of -40 indicates 40% of cells at the beginning of the experiment died by the end of the experiment. A value of -100 means all cells are dead at the end of the experiment.
NCI-60 Human Tumor Cell Lines Screen was performed using the standard one-dose NCI protocol, which is described in more detail at https://dtp.cancer.gov/discovery_development/nci-60/default.htm.
Compounds with GIPRCNT values below 10 were considered active. Activity score was based on GIPRCNT using the following formula: […]
Score is 0 for GIPRCNT values of 100 or above, 50 for GIPRCNT values of 0, and 100 for GIPRCNT values of -100.
With C=CC[P+](c1ccccc1)(c1ccccc1)c1ccccc1 the growth was 61.6%. For COc1cc(C2CC(=O)Nc3c2ccc2ccccc32)cc(Br)c1OC (stereo not given), the growth was 39%. In the case of COc1ccc(CSc2nc3cc(OC)c(OC)cc3c(=O)n2-c2ccc(Cl)cc2)cc1, the growth is reported as 99.8%. Cc1c(C)n(CC(O)CNC2CCCCC2C)c2ccccc12 (stereo not given) was tested, and the growth was 62%. Compound Cc1ccc(-c2c3c(N)c4c(nc3nc3c2c(C)nn3-c2ccccc2)CCCC4)cc1 has a growth of 108%. For CCN1CCN(c2nc3ccccc3c3c(=O)c4cc(F)ccc4sc23)CC1, the growth was 80.9%. CCOC(=O)n1cc(C2=C(c3cn(C)c4ccccc34)COC2=O)c2ccccc21 was tested, and the growth was 30.5%. COc1ccc(OC2=CC(=O)c3ccc(C)nc3C2=O)cc1 showed a growth of 87.7%. With O=C(Nc1nc2ccccc2[nH]1)C(=O)Nc1nc2ccccc2[nH]1 the growth was 101%. With COc1cc(/C=N/NC(=O)c2cnn3c2NC(c2ccccc2)C3)ccc1OC1CCCC1 (stereo not given) the growth was 39.1%. In the case of O=C1CCC(N2Cc3c(C#CCCCNC(=O)c4cc5c(o4)C(=O)c4ccccc4C5=O)cccc3C2=O)C(=O)N1 (stereo not given), the growth is reported as -8.73% (active). O=S(=O)(Nc1ccccc1Cl)c1ccc(-c2cnc(C3CC3)o2)cc1 was tested, and the growth was 39.2%. O=C1c2cc(S(=O)(=O)O)ccc2C(=O)c2c1cccc2[N+](=O)[O-] gave a growth of 106%. Cc1ccc(S(=O)(=O)N(c2ccc(Cl)cc2)c2ccc(Br)cc2C(=O)O)cc1 gave a growth of 99.9%. Compound CCC(C)Oc1cc(/C=N/NC(=O)c2cnn3c2NC(c2ccccc2)C3)ccc1OC (stereo not given) has a growth of 38.6%. COc1ccc(-c2[nH]ncc2Nc2cc(OC)c(OC)c(OC)c2)cc1 was tested, and the growth was 34.6%. In the case of ONc1nc(NO)c2[nH]cnc2n1, the growth is reported as 112%. Compound CCCCCCCCCCCCCCn1c2ccccc2c2c3c(c4c5cc(OC)ccc5oc4c21)C(=O)NC3=O has a growth of 105%. With COc1cc(/C=C/c2cc(/C=C/c3ccc(O)c(OC)c3)n(-c3ccccc3)n2)ccc1O the growth was 1.18% (active). Cn1c(=O)c(S(=O)(=O)c2ccccc2)cc2ccc3c(cnn3-c3ccc(Cl)cc3)c21 was tested, and the growth was 90.1%. With Cc1ccc(S(=O)(=O)N2C/C(=C\c3cc(F)cc(F)c3)C(=O)/C(=C/c3cc(F)cc(F)c3)C2)cc1 the growth was -61.7% (active). O=C1/C(=C/c2ccc([N+](=O)[O-])cc2)Oc2ccc(O)cc21 showed a growth of 90.7%. c1ccc(-c2n(Cc3ccc4ccccc4n3)c3ccccc3[n+]2Cc2ccc3ccccc3n2)cc1 was tested, and the growth was 10.6%. In the case of O=C(CC(O)c1ccccc1)Nc1ccccn1 (stereo not given), the growth is reported as 92.1%. C[C@@H](Oc1cc(-c2cnn(C3CC4(CNC4)C3)c2)cnc1N)c1c(Cl)ccc(F)c1Cl was tested, and the growth was 96.7%. In the case of COc1ccc(/C=C2\SC(=O)N(CN3CCN(c4cc5c(cc4F)c(=O)c(C(=O)O)cn5C4CC4)CC3)C2=O)cc1, the growth is reported as 100%. With O=C1/C(=C/c2ccc(F)cc2)CN(Cc2cn(CCNc3ccnc4cc(Cl)ccc34)nn2)C/C1=C\c1ccc(F)cc1 the growth was -74.4% (active). For COc1cc(-c2ccc3cc(OC)c(OC)c(OC)c3c2)cc(OC)c1OC, the growth was 85.4%. Compound CCCC1=NNC(=O)C1 has a growth of 103%. Compound COc1ccc(Sc2ccc3[nH]c(=O)nc(N)c3c2)cc1 has a growth of 94.1%. Cc1nc2cc(Nc3nc(Nc4ccc(F)cc4)nc(N4CCCC4)n3)ccc2n1Cc1ccccc1 showed a growth of 33.6%. Cc1nc2cc(Nc3nc(N4CCOCC4)nc(N4CCN(C)CC4)n3)ccc2n1Cc1ccccc1 showed a growth of 106%. CCOC(=O)c1cn2c3c(cc(F)cc3c1=O)C(CC)c1ccccc1C2 (stereo not given) was tested, and the growth was 103%. For CCOC(=O)c1c(Cl)c2c(n1Cc1ccc(OC)cc1)-c1oncc1CCC2, the growth was 89.1%. Work on Cc1ccc(C2SCC(=O)N2NC(=O)c2[nH]c3ccc(F)cc3c2-c2ccccc2)cc1 (stereo not given) yielded a growth of 88.5%. For FC(F)(F)c1cc(CNc2nc(Cl)ncc2Br)cc(C(F)(F)F)c1, the growth was 107%. Cc1nc2cc(Nc3nc(N4CCCCC4)nc(N4CCOCC4)n3)ccc2n1Cc1ccccc1 was tested, and the growth was 65.3%. CC1(C)CC(=O)C2=C(C1)Nc1cc3c(cc1C2c1ccc(F)cc1)OCO3 (stereo not given) gave a growth of 96.5%. O=C1CC2c3cc(-c4cc5ccccc5o4)ccc3CCN2C(=O)N1c1ccccc1 (stereo not given) was tested, and the growth was 89.6%. Work on O=C(N/N=C(\CS(=O)(=O)c1ccccc1)c1cc2cc(Br)ccc2oc1=O)c1ccccc1 yielded a growth of 103%.
